Experimental data as given in the supplement of paper PMC13380429.

System: Vero E6 infected with SARS-CoV-2
Assay: inhibition of SARS-CoV-2 cytopathic effect; higher = more antiviral protection, active = above 15
Conditions: 48 h

Measured: inhibition of SARS-CoV-2 cytopathic effect

CC(=O)O[C@H]1CC[C@@]2(C)C(=CC[C@@H]3[C@@H]2CC[C@]2(C)C(c4cccnc4)=CC[C@@H]32)C1 [abiraterone-acetate]
inactive: 1 nM -0.73% | 8.33 nM 0.99% | 100 nM -0.37% | 833.33 nM -1.43% | 10000 nM -0.75%

CO[C@@H]1[C@H](O)[C@@H](CO)O[C@H]1n1cnc2c(NC3CCCCC3)ncnc21
inactive: 1 nM -0.97% | 8.33 nM 1.94% | 100 nM 8.69% | 833.33 nM 1.46% | 10000 nM -0.79%

COc1cc(OC)c(OC)cc1C=O [asaraldehyde]
inactive: 1 nM -1.46% | 8.33 nM -1.92% | 100 nM -1.24% | 833.33 nM -1.97% | 10000 nM 0.07%

Nc1ncnc2c1nc(Br)n2[C@@H]1O[C@@H]2COP(=O)(O)O[C@H]2[C@H]1O [8-bromo-cAMP]
inactive: 1 nM 2.13% | 8.33 nM 0.61% | 100 nM 1.53% | 833.33 nM -1.33% | 10000 nM -0.37%

CC(C)NCC(O)c1cc(O)cc(O)c1 (stereo not given) [metaproterenol]
inactive: 1 nM -0.95% | 8.33 nM 3.21% | 100 nM 0.75% | 833.33 nM -1.4% | 10000 nM 0.75%

Cc1cc(C(C#N)c2ccc(Cl)cc2)c(Cl)cc1NC(=O)c1cc(I)cc(I)c1O (stereo not given) [closantel]
inactive: 1 nM 0.26% | 8.33 nM 1.55% | 100 nM 1.07% | 833.33 nM 3.04% | 10000 nM 5.87%

CO/N=C(\C(=O)N[C@@H]1C(=O)N2C(C(=O)O)=C(CSc3nc(C)c(CC(=O)O)s3)CS[C@H]12)c1csc(N)n1 [cefodizime]
inactive: 1 nM -6.45% | 8.33 nM -0.68% | 100 nM -2% | 833.33 nM -0.21% | 10000 nM -4.2%

Cc1cccc(C)c1NC(=O)[C@@H](C)N [tocainide]
inactive: 1 nM 1.21% | 8.33 nM 0.17% | 100 nM -6.26% | 833.33 nM 1.04% | 10000 nM -4.59%

O=C(Nc1ccc(N2CCC(C(=O)N3CCOCC3)CC2)cc1)c1cnc(Oc2ccccc2)nc1
inactive: 1 nM 0.64% | 8.33 nM 1.26% | 100 nM 2.38% | 833.33 nM 1.19% | 10000 nM -0.78%

C=CCNC(=O)c1cc([N+](=O)[O-])cc2c(=O)[nH]c(Nc3ccc(Cl)c(Cl)c3)nc12
inactive: 1 nM 0.56% | 8.33 nM 4.08% | 100 nM -1.8% | 833.33 nM 9.51% | 10000 nM 1.19%

CCN(CC)CCNC(=O)COc1ccc(OC)cc1 [mefexamide]
inactive: 1 nM 1.84% | 8.33 nM 2.71% | 100 nM -0.86% | 833.33 nM -0.89% | 10000 nM -2.3%

O=NN(CCCl)C(=O)NC1CCCCC1 [lomustine]
inactive: 1 nM -1.8% | 8.33 nM 1.26% | 100 nM 1.76% | 833.33 nM 2.26% | 10000 nM -0.14%

CC[C@H]1[C@@H](O)[C@@H]2[C@H](CC[C@]3(C)[C@@H]([C@H](C)CCOS(=O)(=O)O)CC[C@@H]23)[C@@]2(C)CC[C@@H](O)C[C@@H]12
inactive: 1 nM 0.86% | 8.33 nM 1.92% | 100 nM -0.03% | 833.33 nM 1.94% | 10000 nM 1.9%

c1cnc(NCc2ccc(CNc3ncccn3)cc2)nc1
inactive: 1 nM -2.38% | 8.33 nM -1.7% | 100 nM -0.65% | 833.33 nM -1.46% | 10000 nM -0.62%

CN1CCCN=C1/C=C/c1cccs1 [pyrantel-pamoate]
inactive: 1 nM 1.74% | 8.33 nM 1.39% | 100 nM 2.36% | 833.33 nM 0.63% | 10000 nM -3.05%

O=C1c2cccc(O)c2C(=O)c2c(O)cccc21 [dantron]
inactive: 1 nM -2.75% | 8.33 nM -3.39% | 100 nM -1.6% | 833.33 nM -0.79% | 10000 nM 0.11%

CC(=O)[C@]1(N)Cc2c(O)c3c(c(O)c2[C@@H](O[C@H]2C[C@H](O)[C@H](O)CO2)C1)C(=O)c1ccccc1C3=O [amrubicin]
inactive: 1 nM 2.67% | 8.33 nM -2.31% | 100 nM -3.18% | 833.33 nM -3.9% | 10000 nM -0.58%

NS(=O)(=O)c1cc(C(=O)O)c(NCc2ccco2)cc1Cl [furosemide]
inactive: 1 nM -1.05% | 8.33 nM 1.27% | 100 nM -1.4% | 833.33 nM 0.41% | 10000 nM 2.18%

CO[C@H]1C[C@@H]2CC[C@@H](C)[C@@](O)(O2)C(=O)C(=O)N2CCCC[C@H]2C(=O)O[C@H]([C@H](C)C[C@@H]2CC[C@H](n3cnnn3)[C@H](OC)C2)CC(=O)[C@H](C)/C=C(\C)[C@@H](O)[C@@H](OC)C(=O)[C@H](C)C[C@H](C)/C=C/C=C/C=C/1C [zotarolimus]
inactive: 1 nM -1.51% | 8.33 nM -2.41% | 100 nM -1.68% | 833.33 nM -2.21% | 10000 nM 1.71%

CC(C)(C)C(=O)OCOC(=O)[C@@H]1N2C(=O)[C@@H](NC(=O)[C@H](N)c3ccccc3)[C@H]2SC1(C)C [pivampicillin]
inactive: 1 nM 3.04% | 8.33 nM 3.24% | 100 nM 2.48% | 833.33 nM 0.64% | 10000 nM -3.25%
